# Data published in PMC4336329 (PLoS ONE, 2015).
# Among all 310,000 compounds or so, about 14,000 (4.5%) showed an effect of 50% or more. Effects have a minus sign here. For the sample, strong results were picked, then their nearest neighbours and some compounds at random.
# Target: human ether-à-go-go-related gene (hERG) potassium channel (human, UniProt Q12809)
# Experiment: primary screen, population patch clamp on CHO cells stably expressing hERG; higher = less effect of the substance
# 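Also: peak tail current of the secondary pulse compared with the same well before compound.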
# Chain of human ether-à-go-go-related gene (hERG) potassium channel (Q12809 whole entry, looked up): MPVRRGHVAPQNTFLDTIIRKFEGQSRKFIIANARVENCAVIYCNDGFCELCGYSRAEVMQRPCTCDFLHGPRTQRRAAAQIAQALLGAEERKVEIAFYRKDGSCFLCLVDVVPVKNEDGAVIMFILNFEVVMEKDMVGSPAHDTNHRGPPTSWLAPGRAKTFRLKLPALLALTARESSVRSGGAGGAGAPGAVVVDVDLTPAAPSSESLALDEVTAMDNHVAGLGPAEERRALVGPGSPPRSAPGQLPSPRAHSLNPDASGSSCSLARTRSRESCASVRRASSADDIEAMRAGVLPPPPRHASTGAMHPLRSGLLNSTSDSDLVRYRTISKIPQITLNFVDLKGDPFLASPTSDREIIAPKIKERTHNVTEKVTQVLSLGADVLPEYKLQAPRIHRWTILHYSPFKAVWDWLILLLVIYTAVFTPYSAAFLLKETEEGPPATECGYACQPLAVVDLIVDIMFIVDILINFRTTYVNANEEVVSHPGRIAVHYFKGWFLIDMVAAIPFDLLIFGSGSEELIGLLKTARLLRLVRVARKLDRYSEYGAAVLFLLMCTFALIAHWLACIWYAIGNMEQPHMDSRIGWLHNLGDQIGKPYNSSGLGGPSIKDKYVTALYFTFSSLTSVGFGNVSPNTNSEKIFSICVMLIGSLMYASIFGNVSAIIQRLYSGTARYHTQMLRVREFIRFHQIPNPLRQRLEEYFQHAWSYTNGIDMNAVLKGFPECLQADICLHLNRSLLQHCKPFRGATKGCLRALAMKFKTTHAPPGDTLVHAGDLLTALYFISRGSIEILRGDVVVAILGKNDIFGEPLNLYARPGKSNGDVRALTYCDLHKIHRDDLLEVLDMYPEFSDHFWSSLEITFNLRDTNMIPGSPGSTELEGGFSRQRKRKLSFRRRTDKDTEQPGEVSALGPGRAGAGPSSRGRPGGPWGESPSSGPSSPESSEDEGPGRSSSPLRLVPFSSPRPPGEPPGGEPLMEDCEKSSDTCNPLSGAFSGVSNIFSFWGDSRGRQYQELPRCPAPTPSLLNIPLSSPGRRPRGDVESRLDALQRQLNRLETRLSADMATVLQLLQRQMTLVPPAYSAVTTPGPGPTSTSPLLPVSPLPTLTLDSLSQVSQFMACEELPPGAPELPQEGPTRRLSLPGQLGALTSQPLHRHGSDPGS
row,Structure (SMILES),"hERG current change (%, negative = inhibition) at 10uM [%]"
1,COC(=O)c1sccc1NC(=O)c1c(-c2ccccc2)noc1C,-26.5
2,O=C(Nc1cc(C(=O)N2CCOCC2)ccc1N1CCCC1)c1cccs1,-75.9
3,Cc1c(CC(=O)N2CCN(C(=O)C3COc4ccccc4O3)CC2)c(=O)oc2c(C)c(O)ccc12 (stereo not drawn),-20
4,O=C(c1cc(COc2cccc(C(F)(F)F)c2)on1)N1CCSCC1,-17
5,CCC(C)N(C(=O)Cn1nnc2ccccc21)C(C(=O)Nc1ccc(F)cc1)c1cccc(OC)c1 (stereo not drawn),-18.8
6,CC(=O)NCC(=O)N1CCCC(C(=O)c2ccc(-c3ccccc3)c(F)c2)C1 (stereo not drawn),-25.1
7,CCOc1ccc(N2C(=O)CC(NCCNc3ccc([N+](=O)[O-])cn3)C2=O)cc1 (stereo not drawn),-77.5
8,CN(C(=O)C1CCN(S(=O)(=O)c2cccs2)CC1)c1ccccc1,-16.9
9,Cc1ccc(-n2ncc3c2CC(C)(C)CC3NC(=O)CCc2ccc(=O)[nH]n2)cc1 (stereo not drawn),-11.2
10,Cc1ccc(NC(=O)c2cccc(S(=O)(=O)N(C)c3ccccc3)c2)cc1S(=O)(=O)N1CCOCC1,9.04
11,Cn1cnnc1Sc1ccc(S(C)(=O)=O)cc1[N+](=O)[O-],13
12,CCN(CC)c1ccc2cc(C(N)=O)c(=N)oc2c1,-58.5
13,COc1ccc(NC(=O)CCCn2c(=O)oc3ccccc32)cc1Cl,-12.9
14,O=C(O)CC(CC(=O)Nc1ccc(C(=O)O)cc1)c1ccccc1 (stereo not drawn),12.9
15,Cc1cccc(Oc2cnn(C(C)(C)C)c(=O)c2Cl)c1,-10
16,CCN1C(=O)c2cccc3c(S(=O)(=O)N4CCCC4C(=O)O)ccc1c23 (stereo not drawn),13
17,COC(c1ccccc1)c1nnc(CCC(=O)NC2C3CC4CC(C3)CC2C4)o1 (stereo not drawn),-3.85
18,COc1cc(CNCCN2CCOCC2)ccc1OCc1ccc(Cl)cc1.Cl,-42.1
19,O=C(CCN1C(=O)/C(=C/c2cccs2)SC1=S)Nc1ccccc1O,13.7
20,CN(C(=O)COC(=O)c1cc(S(=O)(=O)N2CCCCC2)ccc1N1CCOCC1)C1CCS(=O)(=O)C1 (stereo not drawn),-6.63
21,CCOc1ccc(C(=O)NCC(=O)OCC(=O)Nc2ccccc2OC)cc1,-18.1
22,COc1ccc(C(=O)/C=C/c2ccc(OC)c(O)c2)c(F)c1,-13.5
23,Cc1cc(C(=O)CSc2nc(N)cc(N)n2)c(C)n1CCc1ccc(F)cc1,-13.9
24,CC1CCCCN1Cc1c(O)ccc2c(=O)c(-c3ccc(Cl)cc3Cl)coc12 (stereo not drawn),-60.7
